Compound activity from PubChem BioAssay.
Most compounds without a hit are left out; they make up all but 2.3% or so of the library.
5HT1a ag: 5-HT1a (human) receptor agonism; activation, % at 10 µM; CHO 5-HT1a Ga15 NFAT-bla reporter, FRET ratio; 0% basal, 100% maximal reference agonist; AID 567; hit rate 0.56% among 65,000; P08908;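 active means activation above the screen-wide mean activation plus 3 SD, cut at about 19% in these data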
HTR1E agonist: agonists of human 5-HT1E serotonin receptor; CHO 5-HT1E Ga15 NFAT-bla reporter, FRET; 0% DMSO wells, 100% control agonist wells; activation, % at 6 µM; hit rate 0.69% among 65,000;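 active means activation above a set limit, the screen-wide mean activation plus 3 SD, cut at about 8.5% in these data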
Target sequence (P28566 whole entry, looked up): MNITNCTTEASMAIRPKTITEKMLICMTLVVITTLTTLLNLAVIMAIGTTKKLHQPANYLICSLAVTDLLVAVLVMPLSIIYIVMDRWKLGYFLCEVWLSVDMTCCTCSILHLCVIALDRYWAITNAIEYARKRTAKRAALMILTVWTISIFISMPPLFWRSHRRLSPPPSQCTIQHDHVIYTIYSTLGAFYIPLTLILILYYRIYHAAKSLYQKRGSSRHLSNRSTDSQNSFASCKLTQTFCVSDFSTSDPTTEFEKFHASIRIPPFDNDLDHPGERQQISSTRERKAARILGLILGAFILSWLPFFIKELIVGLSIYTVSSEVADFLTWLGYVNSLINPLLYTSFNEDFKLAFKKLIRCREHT
5HT1E antag: blocks the human 5-HT1E serotonin receptor. P28566. CHO 5-HT1E Ga15 NFAT-bla reporter, FRET, antagonist. inhibition, % at 6 µM. hit rate 0.99% among 65,000. AID 571;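 active means inhibition above a set limit, the mean inhibition across every tested compound plus 3 SD, cut at about 29% in these data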;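 further: signal is the 460 over 535 nm emission ratio of beta-lactamase substrate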
5HT1a antag: 5-HT1a (human) receptor antagonism. CHO 5-HT1a Ga15 NFAT-bla reporter, antagonist mode. inhibition, % at 10 µM. hit rate 0.68% among 62,000. AID 612;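 active means inhibition above the mean of all tested compounds plus 3 SD, cut at about 43% in these data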;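 further: receptor stimulated by 5-CT agonist at 100 nM near EC80; beta-lactamase reporter measured by ratiometric fluorescence of a cleavable substrate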
Htt clearance: compounds clearing mutant huntingtin protein | HeLa Exon1htt(103Q)mCFP, aggregate imaging; zero = plate's median compound well | inhibition, % at 1.5 µM | AID 853 | hit rate 0.42% among 47,000;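 active means inhibition of aggregate fluorescence above about 70%, also judged a hit by eye on the cell image, limit read from the data, passing the limit was not always enough; inconclusive means no rule stated for this call; inactive means not judged a hit on image review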;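 further: cells exposed to compound for three days before fixation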
Hits are given with their value.

How did Brc1ccccc1-c1nnc(CSc2nncn2-c2ccccc2)o1 do in these assays?
5HT1a ag: 171; HTR1E agonist: inactive; 5HT1E antag: inactive; 5HT1a antag: inactive

What do the screens show for `Cc1ccc(CNc2oc(-c3ccco3)nc2S(=O)(=O)c2ccccc2)cc1`?
Htt clearance: inactive

What do the screens show for `CN(C)/C=C1\C(=O)c2ccc(N(C)C)nc2CC1c1ccccc1` (stereo unspecified)?
5HT1a ag: 99; HTR1E agonist: 25; 5HT1E antag: inactive; 5HT1a antag: inactive

Results for CCOC(=O)c1sc(NC(C)=O)c(C(=O)OCC)c1C ?
5HT1a ag: inactive; HTR1E agonist: inactive; 5HT1E antag: inactive; 5HT1a antag: inactive; Htt clearance: inactive

How did N#CCSc1nc2cc(C(=O)N3CCC(C(N)=O)CC3)ccc2c2nc3ccccc3n12 do in these assays?
5HT1a ag: inactive; HTR1E agonist: inactive; 5HT1E antag: 53; 5HT1a antag: inactive; Htt clearance: inactive

How did CC(C)CC(c1nnnn1Cc1ccccc1)N1CCN(C(=O)c2ccco2)CC1 (stereo unspecified) do in these assays?
5HT1a ag: inactive; HTR1E agonist: inactive; 5HT1E antag: inactive; 5HT1a antag: inactive

What do the screens show for `Cc1cccn2cc(CCNC(=O)c3ccc(Br)o3)nc12`?
5HT1a ag: inactive; HTR1E agonist: inactive; 5HT1E antag: inactive; 5HT1a antag: inactive; Htt clearance: inactive

How did c1coc(CNC2CCCCC2)c1 do in these assays?
Htt clearance: inactive

What do the screens show for `CCOc1ccc(NC2=NC(C(=O)NCc3ccccc3)CC(=O)N2)cc1` (stereo unspecified)?
5HT1a ag: inactive; HTR1E agonist: inactive; 5HT1E antag: inactive; 5HT1a antag: inactive

Results for CCOC(=O)c1ccc(CNC(=O)c2cc3cccc(OC)c3oc2=O)o1 ?
5HT1a ag: inactive; HTR1E agonist: inactive; 5HT1E antag: inactive; 5HT1a antag: inactive

Results for CCCc1nc(SCC(=O)N2CCC(Cc3ccccc3)CC2)c2c(=O)n(C)c(=O)n(C)c2n1 ?
5HT1a ag: inactive; HTR1E agonist: inactive; 5HT1E antag: inactive; 5HT1a antag: inactive; Htt clearance: inactive

How did CCOc1ccccc1NC(=O)CN(c1ccc(OC)cc1)S(=O)(=O)c1c(C)noc1C do in these assays?
5HT1a ag: inactive; HTR1E agonist: inactive; 5HT1E antag: 68; 5HT1a antag: inactive; Htt clearance: inactive

Results for Fc1ccc(Cn2nnnc2CN2CCN(C3CCCC3)CC2)cc1 ?
5HT1a ag: inactive; HTR1E agonist: inactive; 5HT1E antag: inactive; 5HT1a antag: inactive; Htt clearance: inactive

What do the screens show for `O=c1oc2c(CN3CCCCCC3)c(O)ccc2cc1-c1nc2ccccc2[nH]1`?
5HT1a ag: inactive; HTR1E agonist: inactive; 5HT1E antag: 30; 5HT1a antag: inactive

What do the screens show for `O=C(CN1C(=O)c2ccccc2S1(=O)=O)N1CCc2ccccc2C1`?
5HT1a ag: inactive; HTR1E agonist: inactive; 5HT1E antag: inactive; 5HT1a antag: inactive

How did COCc1nnc(NC(=O)c2ccc(S(=O)(=O)N(C)C3CCCCC3)cc2)o1 do in these assays?
5HT1a ag: inactive; HTR1E agonist: inactive; 5HT1E antag: inactive; 5HT1a antag: inactive; Htt clearance: inactive

How did O=S(=O)(c1cccs1)N1CCN(CC(O)COc2cc(Cl)ccc2Cl)CC1 (stereo unspecified) do in these assays?
5HT1a ag: inactive; HTR1E agonist: inactive; 5HT1E antag: inactive; 5HT1a antag: inactive

Results for COc1ccccc1-c1nnc2n1N=C(c1ccc(O)c(O)c1)CS2 ?
5HT1a ag: inactive; HTR1E agonist: inactive; 5HT1E antag: 65.6; Htt clearance: inactive

How did CCN1CCN(c2nc(-c3ccncc3)nc3ccccc23)CC1 do in these assays?
Htt clearance: inactive

Results for CCOC(=O)N1CCC(c2cc(=O)n3[nH]c(C)c(-c4ccc(F)cc4)c3n2)CC1 ?
5HT1a ag: inactive; HTR1E agonist: inactive; 5HT1E antag: inactive; 5HT1a antag: inactive; Htt clearance: 82

What do the screens show for `CCCCCn1c(NCc2ccco2)nc2ccccc21`?
5HT1a ag: inactive; HTR1E agonist: 22; 5HT1E antag: inactive; 5HT1a antag: inactive; Htt clearance: inactive

How did CCN(CC)CCCN1C(=O)C(O)=C(C(C)=O)C1c1ccc(OC)cc1OC (stereo unspecified) do in these assays?
5HT1a ag: inactive; HTR1E agonist: inactive; 5HT1E antag: inactive; 5HT1a antag: inactive

What do the screens show for `CCOC(=O)c1c(NC(=O)CSc2nnc(-c3cccnc3)o2)sc(C(C)=O)c1C`?
5HT1a ag: inactive; HTR1E agonist: inactive; 5HT1E antag: 30.4; 5HT1a antag: inactive

What do the screens show for `CCCn1c(NCc2ccco2)nc2ccccc21`?
5HT1a ag: inactive; HTR1E agonist: inactive; 5HT1E antag: inactive; 5HT1a antag: inactive

How did O=C(CSc1cccc2cccnc12)N1CCCC1 do in these assays?
5HT1a ag: inactive; HTR1E agonist: inactive; 5HT1E antag: 42; 5HT1a antag: inactive

How did Cc1ccc2c(c1)c1c(n2CC(O)Cn2ccnc2C)C(=O)CCC1 (stereo unspecified) do in these assays?
Htt clearance: inactive

Results for CCOc1ccc(N(CC(=O)Nc2ccccc2C)S(=O)(=O)c2c(C)noc2C)cc1 ?
5HT1a ag: inactive; HTR1E agonist: inactive; 5HT1E antag: 46; 5HT1a antag: inactive

Results for COc1cc(-c2nnc3sc(-c4ccccn4)nn23)cc(OC)c1OC ?
5HT1a ag: inactive; HTR1E agonist: inactive; 5HT1E antag: inactive; 5HT1a antag: inactive

What do the screens show for `CCCCOCCCn1cnc2c([nH]c3cc(OC)ccc32)c1=O`?
5HT1a ag: inactive; HTR1E agonist: inactive; 5HT1E antag: inactive; 5HT1a antag: inactive; Htt clearance: inactive

Results for Cc1ccc(CNC(=O)CN(C)S(=O)(=O)c2cccc3cccnc23)cc1 ?
5HT1a ag: inactive; HTR1E agonist: inactive; 5HT1E antag: inactive; 5HT1a antag: inactive

How did COC(=O)C1=C(Cn2cnc3ccccc32)NC(=O)NC1c1cc(C)ccc1C (stereo unspecified) do in these assays?
5HT1a ag: 22; HTR1E agonist: inactive; 5HT1E antag: inactive; 5HT1a antag: inactive; Htt clearance: inactive

How did O=C(O)CN1C(=O)Nc2ccc(Br)cc2C1c1ccccc1 (stereo unspecified) do in these assays?
5HT1a ag: inactive; HTR1E agonist: inactive; 5HT1E antag: 32; 5HT1a antag: inactive

Results for CCn1c(=O)c(C(=O)Nc2nc3ccccc3[nH]2)c(O)c2ccccc21 ?
5HT1a ag: inactive; HTR1E agonist: inactive; 5HT1E antag: 64; 5HT1a antag: 57; Htt clearance: inactive

Results for COc1cccc2c1N1C(=O)c3c(C(=O)O)cccc3C1CC2(C)C (stereo unspecified) ?
5HT1a ag: inactive; HTR1E agonist: inactive; 5HT1E antag: inactive; 5HT1a antag: inactive; Htt clearance: inactive

How did CCCNC(=O)CSc1nc(-c2cccs2)cc(C(F)(F)F)n1 do in these assays?
Htt clearance: inactive

Results for Cc1ccc2c(=O)c(CN(C)C3CCN(C)CC3)c(C)[nH]c2c1C ?
5HT1a ag: inactive; HTR1E agonist: inactive; 5HT1E antag: inactive

Results for CCOC(=O)c1cnc(-n2nc(C)cc2C)nc1NCc1ccccc1 ?
5HT1a ag: inactive; HTR1E agonist: inactive; 5HT1E antag: inactive; 5HT1a antag: 47.4; Htt clearance: inactive

Results for CC(NS(=O)(=O)c1ccccc1)C(=O)Nc1nccs1 (stereo unspecified) ?
5HT1a ag: 268; HTR1E agonist: inactive; 5HT1E antag: inactive; 5HT1a antag: inactive; Htt clearance: inactive
